According to article PMC11062922 (Nature Chemical Biology, 2023):

Columns and labels:
BUB1 = tested on: BUB1; design: species or system human, MV4-11 + K-562 + COLO205 + SK-N-BE2 + OVCAR-8; conditions: read-out: apparent Kd; compound concentrations: 100 nM and 1000 nM (sheet 'Samples'), CATDS: 2.1802873020005002E-2; n = 1
CDC42BPA = tested on: CDC42BPA; design: species or system human, MV4-11 + K-562 + COLO205 + SK-N-BE2 + OVCAR-8; conditions: read-out: apparent Kd; compound concentrations: 100 nM and 1000 nM (sheet 'Samples'), CATDS: 2.9689579346921902E-2; n = 1
CDC42BPB = tested on: CDC42BPB; design: species or system human, MV4-11 + K-562 + COLO205 + SK-N-BE2 + OVCAR-8; conditions: read-out: apparent Kd; compound concentrations: 100 nM and 1000 nM (sheet 'Samples'), CATDS: 2.9604428475736501E-2; n = 1
CDC42BPG = tested on: CDC42BPG; design: species or system human, MV4-11 + K-562 + COLO205 + SK-N-BE2 + OVCAR-8; conditions: read-out: apparent Kd; compound concentrations: 100 nM and 1000 nM (sheet 'Samples'), CATDS: 3.5199852415490701E-2; n = 1
CDC7 = tested on: CDC7; design: species or system human, MV4-11 + K-562 + COLO205 + SK-N-BE2 + OVCAR-8; conditions: read-out: apparent Kd; compound concentrations: 100 nM and 1000 nM (sheet 'Samples'), CATDS: 2.6746378417374699E-2; n = 1
CDK4 = tested on: CDK4; design: species or system human, MV4-11 + K-562 + COLO205 + SK-N-BE2 + OVCAR-8; conditions: read-out: apparent Kd; compound concentrations: 100 nM and 1000 nM (sheet 'Samples'), CATDS: 2.4664855297043799E-2; n = 1
CLK4 = tested on: CLK4; design: species or system human, MV4-11 + K-562 + COLO205 + SK-N-BE2 + OVCAR-8; conditions: read-out: apparent Kd; compound concentrations: 100 nM and 1000 nM (sheet 'Samples'), CATDS: 2.52027212323017E-2; n = 1
DYRK1A = tested on: DYRK1A; design: species or system human, MV4-11 + K-562 + COLO205 + SK-N-BE2 + OVCAR-8; conditions: read-out: apparent Kd; compound concentrations: 100 nM and 1000 nM (sheet 'Samples'), CATDS: 2.7886290868283401E-2; n = 1
GSK3A = tested on: GSK3A; design: species or system human, MV4-11 + K-562 + COLO205 + SK-N-BE2 + OVCAR-8; conditions: read-out: apparent Kd; compound concentrations: 100 nM and 1000 nM (sheet 'Samples'), CATDS: 3.2478486549428802E-2; n = 1
GSK3B = tested on: GSK3B; design: species or system human, MV4-11 + K-562 + COLO205 + SK-N-BE2 + OVCAR-8; conditions: read-out: apparent Kd; compound concentrations: 100 nM and 1000 nM (sheet 'Samples'), CATDS: 2.76286010769239E-2; n = 1
NNT = tested on: NNT; design: species or system human, MV4-11 + K-562 + COLO205 + SK-N-BE2 + OVCAR-8; conditions: read-out: apparent Kd; compound concentrations: 100 nM and 1000 nM (sheet 'Samples'), CATDS: 2.2589714418096801E-2; n = 1
PIM1 = tested on: PIM1; design: species or system human, MV4-11 + K-562 + COLO205 + SK-N-BE2 + OVCAR-8; conditions: read-out: apparent Kd; compound concentrations: 100 nM and 1000 nM (sheet 'Samples'), CATDS: 3.4638112150075201E-2; n = 1
PKN1 = tested on: PKN1; design: species or system human, MV4-11 + K-562 + COLO205 + SK-N-BE2 + OVCAR-8; conditions: read-out: apparent Kd; compound concentrations: 100 nM and 1000 nM (sheet 'Samples'), CATDS: 6.9293964383533801E-2; n = 1
PKN2 = tested on: PKN2; design: species or system human, MV4-11 + K-562 + COLO205 + SK-N-BE2 + OVCAR-8; conditions: read-out: apparent Kd; compound concentrations: 100 nM and 1000 nM (sheet 'Samples'), CATDS: 0.13828274878435901; n = 1
PKN3 = tested on: PKN3; design: species or system human, MV4-11 + K-562 + COLO205 + SK-N-BE2 + OVCAR-8; conditions: read-out: apparent Kd; compound concentrations: 100 nM and 1000 nM (sheet 'Samples'), CATDS: 2.6445492378014E-2; n = 1
PRKACA = tested on: PRKACA; design: species or system human, MV4-11 + K-562 + COLO205 + SK-N-BE2 + OVCAR-8; conditions: read-out: apparent Kd; compound concentrations: 100 nM and 1000 nM (sheet 'Samples'), CATDS: 2.2371204771335199E-2; n = 1
PRKCA = tested on: PRKCA; design: species or system human, MV4-11 + K-562 + COLO205 + SK-N-BE2 + OVCAR-8; conditions: read-out: apparent Kd; compound concentrations: 100 nM and 1000 nM (sheet 'Samples'), CATDS: 3.9494099322939E-2; n = 1
PRKCB = tested on: PRKCB; design: species or system human, MV4-11 + K-562 + COLO205 + SK-N-BE2 + OVCAR-8; conditions: read-out: apparent Kd; compound concentrations: 100 nM and 1000 nM (sheet 'Samples'), CATDS: 4.76963750103866E-2; n = 1
PRKCD = tested on: PRKCD; design: species or system human, MV4-11 + K-562 + COLO205 + SK-N-BE2 + OVCAR-8; conditions: read-out: apparent Kd; compound concentrations: 100 nM and 1000 nM (sheet 'Samples'), CATDS: 6.0948363535237499E-2; n = 1
PRKCI = tested on: PRKCI; design: species or system human, MV4-11 + K-562 + COLO205 + SK-N-BE2 + OVCAR-8; conditions: read-out: apparent Kd; compound concentrations: 100 nM and 1000 nM (sheet 'Samples'), CATDS: 3.5414471461485103E-2; n = 1
PRKCQ = tested on: PRKCQ; design: species or system human, MV4-11 + K-562 + COLO205 + SK-N-BE2 + OVCAR-8; conditions: read-out: apparent Kd; compound concentrations: 100 nM and 1000 nM (sheet 'Samples'), CATDS: 2.3037545247832199E-2; n = 1
PRKG1 = tested on: PRKG1; design: species or system human, MV4-11 + K-562 + COLO205 + SK-N-BE2 + OVCAR-8; conditions: read-out: apparent Kd; compound concentrations: 100 nM and 1000 nM (sheet 'Samples'), CATDS: 3.8596421043345E-2; n = 1
PRKX;PRKY = tested on: PRKX;PRKY; design: species or system human, MV4-11 + K-562 + COLO205 + SK-N-BE2 + OVCAR-8; conditions: read-out: apparent Kd; compound concentrations: 100 nM and 1000 nM (sheet 'Samples'), CATDS: 4.0324961931199298E-2; n = 1
Q6ZSR9 = Q6ZSR9 (human, UniProt Q6ZSR9); design: species or system MV4-11 + K-562 + COLO205 + SK-N-BE2 + OVCAR-8; conditions: read-out: apparent Kd; compound concentrations: 100 nM and 1000 nM (sheet 'Samples'), CATDS: 2.23637013148167E-2; n = 1
Sequence of Q6ZSR9 (Q6ZSR9 whole entry, looked up): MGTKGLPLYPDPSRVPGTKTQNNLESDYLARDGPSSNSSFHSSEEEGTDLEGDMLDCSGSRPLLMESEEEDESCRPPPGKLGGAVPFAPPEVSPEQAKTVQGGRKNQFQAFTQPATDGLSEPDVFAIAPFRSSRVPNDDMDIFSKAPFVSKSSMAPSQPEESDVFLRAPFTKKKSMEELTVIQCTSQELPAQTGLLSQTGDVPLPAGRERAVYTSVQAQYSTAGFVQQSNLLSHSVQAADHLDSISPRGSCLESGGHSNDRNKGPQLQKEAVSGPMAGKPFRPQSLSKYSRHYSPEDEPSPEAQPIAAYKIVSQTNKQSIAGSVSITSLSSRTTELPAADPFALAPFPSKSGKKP

ROCK1 = tested on: ROCK1; design: species or system human, MV4-11 + K-562 + COLO205 + SK-N-BE2 + OVCAR-8; conditions: read-out: apparent Kd; compound concentrations: 100 nM and 1000 nM (sheet 'Samples'), CATDS: 0.20486846489085001; n = 1
ROCK2 = tested on: ROCK2; design: species or system human, MV4-11 + K-562 + COLO205 + SK-N-BE2 + OVCAR-8; conditions: read-out: apparent Kd; compound concentrations: 100 nM and 1000 nM (sheet 'Samples'), CATDS: 0.25564914108925302; n = 1
RPS6KA3 = tested on: RPS6KA3; design: species or system human, MV4-11 + K-562 + COLO205 + SK-N-BE2 + OVCAR-8; conditions: read-out: apparent Kd; compound concentrations: 100 nM and 1000 nM (sheet 'Samples'), CATDS: 2.2411381111350701E-2; n = 1
RPS6KA4 = tested on: RPS6KA4; design: species or system human, MV4-11 + K-562 + COLO205 + SK-N-BE2 + OVCAR-8; conditions: read-out: apparent Kd; compound concentrations: 100 nM and 1000 nM (sheet 'Samples'), CATDS: 2.93060004016619E-2; n = 1
RPS6KA5 = tested on: RPS6KA5; design: species or system human, MV4-11 + K-562 + COLO205 + SK-N-BE2 + OVCAR-8; conditions: read-out: apparent Kd; compound concentrations: 100 nM and 1000 nM (sheet 'Samples'), CATDS: 7.09289008095534E-2; n = 1
RPS6KB1 = tested on: RPS6KB1; design: species or system human, MV4-11 + K-562 + COLO205 + SK-N-BE2 + OVCAR-8; conditions: read-out: apparent Kd; compound concentrations: 100 nM and 1000 nM (sheet 'Samples'), CATDS: 3.4363243173278199E-2; n = 1

## CCn1c(-c2nonc2N)nc2cncc(C(=O)NCCNC)c21 [GW876790X]
BUB1
  potency estimated from few doses: 2400 nM
CDC42BPA
  potency estimated from few doses: 783 nM
CDC42BPB
  potency estimated from few doses: 790 nM
CDC42BPG
  potency estimated from few doses: 498 nM
CDC7
  potency estimated from few doses: 1080 nM
CDK4
  potency estimated from few doses: 1430 nM
CLK4
  potency estimated from few doses: 1320 nM
DYRK1A
  potency estimated from few doses: 944 nM
GSK3A
  potency estimated from few doses: 612 nM
GSK3B
  potency estimated from few doses: 971 nM
NNT
  potency estimated from few doses: 2030 nM
PIM1
  potency estimated from few doses: 519 nM
PKN1
  potency estimated from few doses: 118 nM
PKN2
  potency estimated from few doses: 35.1 nM
PKN3
  potency estimated from few doses: 1120 nM
PRKACA
  potency estimated from few doses: 2120 nM
PRKCA
  potency estimated from few doses: 378 nM
PRKCB
  potency estimated from few doses: 249 nM
PRKCD
  potency estimated from few doses: 152 nM
PRKCI
  potency estimated from few doses: 491 nM
PRKCQ
  potency estimated from few doses: 1870 nM
PRKG1
  potency estimated from few doses: 399 nM
PRKX;PRKY
  potency estimated from few doses: 361 nM
Q6ZSR9
  potency estimated from few doses: 2130 nM
ROCK1
  potency estimated from few doses: 19.1 nM
ROCK2
  potency estimated from few doses: 13.9 nM
RPS6KA3
  potency estimated from few doses: 2110 nM
RPS6KA4
  potency estimated from few doses: 813 nM
RPS6KA5
  potency estimated from few doses: 113 nM
RPS6KB1
  potency estimated from few doses: 529 nM
